Over roughly 110,000 compounds, “z-score” has its median near -0.1; the highest 2% begin near 2. The list comes from a sample in which the highest values are over-represented; it also holds similar structures and randomly drawn compounds. Active and inactive are the calls of the source.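 Rule for the calls: active = z-score in the third read window above 3 or below -3; inactive = the rest.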
These compounds were tested against Metabotropic glutamate receptor 8 (Rattus norvegicus) (UniProt P70579) (assay: mGluR8 Gi/Go-coupled signaling modulation – cell-based, rat, thallium flux, HTS, primary screen (AID 488969)). Settings: HEK293 rat mGluR8, GIRK (G protein-gated inwardly rectifying potassium channel) thallium flux, FluoZin2; at 10 µM; stronger effect = higher value; submaximal glutamate (EC20) added with thallium.
Chain of Metabotropic glutamate receptor 8 (Rattus norvegicus) (P70579 whole entry, looked up): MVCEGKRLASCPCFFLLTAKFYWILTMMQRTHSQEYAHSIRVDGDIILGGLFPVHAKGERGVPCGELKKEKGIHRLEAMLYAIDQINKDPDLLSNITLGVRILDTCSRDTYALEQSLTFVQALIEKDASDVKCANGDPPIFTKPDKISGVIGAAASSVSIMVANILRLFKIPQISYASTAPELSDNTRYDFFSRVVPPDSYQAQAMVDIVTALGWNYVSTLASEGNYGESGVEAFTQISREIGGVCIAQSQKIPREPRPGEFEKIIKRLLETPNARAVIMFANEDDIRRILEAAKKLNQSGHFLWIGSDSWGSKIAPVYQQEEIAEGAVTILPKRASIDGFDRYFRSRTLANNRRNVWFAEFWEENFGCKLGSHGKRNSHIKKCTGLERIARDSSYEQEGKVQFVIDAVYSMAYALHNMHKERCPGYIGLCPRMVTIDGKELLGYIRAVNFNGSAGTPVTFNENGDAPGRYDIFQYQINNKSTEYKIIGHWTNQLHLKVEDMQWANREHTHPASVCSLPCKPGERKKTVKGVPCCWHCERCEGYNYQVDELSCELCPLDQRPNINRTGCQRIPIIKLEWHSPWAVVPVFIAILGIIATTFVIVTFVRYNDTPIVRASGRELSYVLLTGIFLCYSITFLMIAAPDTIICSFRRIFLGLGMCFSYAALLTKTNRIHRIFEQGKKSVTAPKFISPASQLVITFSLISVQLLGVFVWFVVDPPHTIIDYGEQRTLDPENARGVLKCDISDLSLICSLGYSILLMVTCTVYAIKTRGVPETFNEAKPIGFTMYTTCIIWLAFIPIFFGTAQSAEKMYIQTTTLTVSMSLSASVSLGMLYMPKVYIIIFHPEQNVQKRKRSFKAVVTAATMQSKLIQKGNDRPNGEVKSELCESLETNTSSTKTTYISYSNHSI
`CC(=O)/C(=N/Nc1ccccc1)Sc1nnc(C(O)c2ccccc2)n1-c1ccccc1` (configuration not stated) showed a z-score of -0.33. Compound `CC1=NN(c2ccccc2)C(=O)C1N=Nc1ccc(N)cc1` (configuration not stated) has a z-score of -0.073. With `Cc1ccc(NC(=S)NNc2ncc(C(F)(F)F)cc2Cl)c(C)c1` the z-score was 2.04. In the case of `C=CCN(CC=C)C(=S)NC(=O)c1ccc(OC)c(Br)c1`, the z-score was 15.4 (active). With `O=S(=O)(c1ccc(-c2nnc(SCc3nnc(-c4ccccc4)o3)o2)cc1)N1CCCC1` the z-score was 3.72 (active). With `Cc1ccc(-c2cc(-c3cccs3)[nH]n2)c(O)c1` the z-score was 2.77. Compound `CCCCCCc1cc2cc(C(N)=O)c(=N)oc2cc1O` has a z-score of -1.44. `CCn1nc(C(=O)OCC(=O)c2ccc3c(c2)OCCO3)c2ccccc2c1=O` was tested, and the z-score was -0.721. For `Cc1nc(=O)c(-c2ccccc2)c(C)n1CCO`, the z-score was -0.0934. `CCOc1ccc(OCC)c(NC(=O)c2[nH]c(C)c(C(C)=O)c2C)c1` was tested, and the z-score was 0.862. Work on `NC(=O)c1ccccc1OCC(=O)NC12CC3CC(CC(C3)C1)C2` yielded a z-score of -0.0638. With `Cc1cc(C)cc(NC(=O)Cn2cc3c(n2)CCCCC3)c1` the z-score was 5.95 (active). Compound `Cc1ccc(Nc2nc(N)c([N+](=O)[O-])c(N3CCOCC3)n2)cc1C` has a z-score of -0.153. Work on `CCOC(=O)C1=C(C)NC(=O)NC1c1ccc(Br)o1` (configuration not stated) yielded a z-score of 2.92. Compound `N#C/C(=C\c1c(N(Cc2ccccc2)Cc2ccccc2)nc2ccccn2c1=O)C(N)=O` has a z-score of -1.96. `C/C(=N\NC(=O)c1ccccc1O)c1ccc(Br)s1` was tested, and the z-score was 2.99. Work on `CC(NC(=O)COc1ccccc1-c1ccccc1)c1ccccc1` (configuration not stated) yielded a z-score of -0.192. Compound `CC(C)(C)C(=O)NC(=S)NCc1ccccc1` has a z-score of -0.201. With `Cc1c(NC(=O)C(C)OC(=O)c2cccs2)c(=O)n(-c2ccccc2)n1C` (configuration not stated) the z-score was 0.0558. For `CC(C)c1ccc(/C=N/Nc2ccc(C(=O)O)cc2)cc1`, the z-score was -0.222. In the case of `COC(=O)c1ccccc1NC(=O)CN(C)S(=O)(=O)c1ccc(OC)cc1`, the z-score was 0.195. Compound `Cc1ccccc1OCCCC(=O)Nc1nccs1` has a z-score of 2.49. For `CCOC(=O)CC1C(=O)NCCN1C(=O)c1cc2c(=O)n3ccccc3nc2s1` (configuration not stated), the z-score was -0.533. With `Fc1ccc(CSc2nc3ccccc3[nH]2)c2ccccc12` the z-score was 10.7 (active). Work on `N=c1c(C(=O)NCc2ccco2)cc2c(=O)n3ccccc3nc2n1Cc1ccccc1` yielded a z-score of 1.15. Compound `O=C(CSc1nnc(-c2ccc(Br)cc2)n1CCc1ccccc1)NC1CCS(=O)(=O)C1` (configuration not stated) has a z-score of -0.076. `Cc1nnc(SCC(=O)N2CC(=O)Nc3ccccc32)n1Cc1ccccc1` gave a z-score of -0.151. `O=C(CNc1ccccc1)N/N=C/c1ccc([N+](=O)[O-])o1` gave a z-score of -0.389. `O=C1C2CCCCC2C(=O)N1c1cccc(OS(=O)(=O)c2ccccc2)c1` (configuration not stated) was tested, and the z-score was -0.275. Compound `CCN(CC)CCCn1c(=S)[nH]c2cc(C(=O)OC)ccc2c1=O` has a z-score of 0.199. `O=C(CN1CCN(Cc2ccccc2)CC1)N=Nc1c(O)[nH]c2ccccc12` was tested, and the z-score was -0.328. For `COc1ccccc1C1(CCNS(=O)(=O)c2ccc(C)cc2)CCOC(C(C)C)C1` (configuration not stated), the z-score was -0.293. For `O=C(Cn1c(C(F)(F)F)nc2ccccc21)c1ccc(Cl)cc1`, the z-score was -0.0833. With `O=C(COCC(=O)N/N=C/c1ccccc1F)N/N=C/c1ccccc1F` the z-score was -0.201. In the case of `O=C1NCCCC1C(=O)N/N=C/c1ccccc1` (configuration not stated), the z-score was 0.00752. With `C=CCn1c(CCNC(=O)c2ccccc2F)nnc1SCC(=O)Nc1nc(C)cs1` the z-score was 0.0314. `CC(C)OC(=O)c1cc2c(ccn2C)n1CC(=O)N(Cc1ccccc1)c1ccc(F)cc1` showed a z-score of -0.00352. `CCCCn1c(=N)n(CC(O)COc2cccc(C)c2)c2ccccc21` (configuration not stated) was tested, and the z-score was 4.52 (active). `CCOC(=O)C1CCN(C(=O)CN(c2ccc(OC)cc2)S(=O)(=O)c2c(C)nn(C)c2C)CC1` was tested, and the z-score was -0.304. With `O=C(NCCc1c[nH]c2ccccc12)c1cc2sccc2n1Cc1ccccc1` the z-score was -0.216. `O=C(Nc1cccc(F)c1)c1ccccc1-c1ccccc1` showed a z-score of -0.369. `CCCCCCCn1c(=N)n(CC(=O)c2ccco2)c2ccccc21` was tested, and the z-score was 4.65 (active). With `COc1ccc(NC(=S)N/N=C2\CC(C)(C)Oc3ccc(OC)cc32)cc1` the z-score was -0.239. With `Cc1nnc(SCC(=O)N2c3ccccc3C(C)(c3ccc(Cl)cc3)CC2(C)C)s1` (configuration not stated) the z-score was 0.227. `CCN(CC)CC(O)COCCC12CC3CC(CC(C3)C1)C2` (configuration not stated) was tested, and the z-score was 3.04 (active). Compound `CCCCOC(=O)c1ccc(NC(=O)Nc2ccc(OC)c(OC)c2)cc1` has a z-score of -0.113. Work on `CC(C)C(=O)Nc1ccc(C(=O)N2CCN(C(=O)c3ccco3)CC2)cc1` yielded a z-score of 0.196. In the case of `CC12CCC(C(=O)N(c3ccccc3Cl)C1=O)C2(C)C` (configuration not stated), the z-score was 0.208. Compound `O=C(NC(=S)Nc1ccccc1)c1ccc(-c2ccccc2)cc1` has a z-score of 0.0142. `CCOC(=O)CSC1=Nc2ccccc2C2=NC(CC(=O)NCc3ccc(OC)cc3)C(=O)N12` (configuration not stated) showed a z-score of 0.556. `O=C(Nc1nnc(SCc2ccc(F)cc2)s1)C1CC(=O)N(c2ccc3c(c2)OCCO3)C1` (configuration not stated) was tested, and the z-score was 3.68 (active). With `CCNC(=S)NNC(=O)c1cc(-c2cccc(C)c2)nc2ccccc12` the z-score was 0.214. With `CN1CCN(c2ccccc2NC(=O)COc2ccccc2)CC1` the z-score was -0.109. Work on `O=C(c1ccc(N2CCN(CCO)CC2)nc1)N1CCOCC1` yielded a z-score of 0.0375. Work on `O=C(O)CCCn1nc(C(F)(F)F)c2c1CCCCC2` yielded a z-score of -0.241. In the case of `O=c1cc(N2CCc3ccccc32)[nH]c(=O)n1-c1ccc(Br)cc1`, the z-score was -0.058. `C/C(=N/NC(=O)c1sc(NS(=O)(=O)c2ccccc2)nc1C)c1ccccc1` was tested, and the z-score was 0.345. For `Cc1cc(C)c(Cn2cnc(-c3ccc([N+](=O)[O-])cc3)c2)c(C)c1`, the z-score was -0.0263. For `C/C(=N\NC(=S)NCCc1ccccc1)c1ccc(Cl)cc1`, the z-score was 1.16. `O=C(CSc1ccccc1)NCCSCc1ccccc1` was tested, and the z-score was -0.635. Work on `CNC(=S)N1CCN(C(=O)c2ccco2)CC1` yielded a z-score of 2.05. `CC(C)Cn1c(-c2csc3ccccc23)n[nH]c1=S` was tested, and the z-score was 0.509. `O=C1/C(=C/c2ccccc2)Nc2ccccc21` was tested, and the z-score was -0.773. `Cn1c(-c2ccc(-c3ccccc3)cc2)c[nH]c1=S` was tested, and the z-score was 4.21 (active). Compound `N#CCCn1c(SCC(=O)NCC2CCCO2)nc2ccccc21` (configuration not stated) has a z-score of -0.368. For `Cc1c(NC(=O)Cn2cnc3c(=O)n(C)c(=O)n(C)c32)cccc1-c1nc2ccccc2o1`, the z-score was 0.183. `COc1ccc(C(C#N)N2N=C(c3ccccc3)CC2c2ccccc2)cc1OC` (configuration not stated) showed a z-score of 0.0225. For `Cc1ccc(C)c(OCC(=O)Nc2nc3ccc([N+](=O)[O-])cc3s2)c1`, the z-score was 0.0186. With `COc1ccc2nc(NC(=O)CSc3nnc(N)s3)sc2c1` the z-score was 0.075. In the case of `Cc1cc(=O)[nH]c(SCC(=O)Nc2nc(-c3ccccc3)c(-c3ccccc3)o2)n1`, the z-score was -1.38. In the case of `Cc1noc(C)c1C(=O)N1CCc2ccccc2C1`, the z-score was 1.98. With `CN(C)/C=C/C(=O)/C=C/c1cn(-c2ncc(C(F)(F)F)cc2Cl)c2ccccc12` the z-score was 5.57 (active). `Cc1scc(C(=O)N/N=C/c2ccco2)c1C` showed a z-score of -0.0599. With `CCCCOc1ccc(C(=O)N2CCC(C)CC2)cc1` the z-score was -0.401. For `CNC(=O)CSc1nc2c(c(=O)n(C)c(=O)n2C)n1Cc1ccc(C)cc1`, the z-score was 2.07. `O=C(COc1ccc(F)cc1Br)N1CCc2ccccc21` showed a z-score of -0.0164. For `COc1ccc(OC)c(/C=N/NC(=O)CN2CCSCC2)c1`, the z-score was 0.045. Compound `CCC/C(O)=C1\C(=O)CC(c2ccccc2)CC1=NC` (configuration not stated) has a z-score of -0.23. With `CCC(C(=O)NC1CCCC1)N(C(=O)Cn1nnc(-c2ccc(C)cc2)n1)C1CCCC1` (configuration not stated) the z-score was -0.114. `O=C(NCCC1=CCCCC1)C1CCCN(S(=O)(=O)c2cccnc2)C1` (configuration not stated) showed a z-score of 0.742. With `CCCCn1c(=O)[nH]c(=O)c2c1ncn2Cc1ccco1` the z-score was -0.249. In the case of `CC1CCN(c2ccc(/C=N/n3nnnc3N)cc2[N+](=O)[O-])CC1`, the z-score was 3.58 (active). `CC1CCCCC1NC(=O)CSCC(=O)O` (configuration not stated) showed a z-score of -0.0424. With `Cc1cccc(NC(=O)c2cccs2)n1` the z-score was 0.965. In the case of `CN(C)CCNc1nc2c(c(=O)[nH]c(=O)n2C)n1CCCc1ccccc1`, the z-score was 3.35 (active). Compound `Cc1[nH]c2ccc(F)cc2c(=O)c1SC(F)(F)C(F)F` has a z-score of -1.3. `O=C(CN1CCN(Cc2ccc3c(c2)OCO3)CC1)Nc1ccc2c(c1)OCCO2` was tested, and the z-score was 0.156. With `COC(=O)c1ccc(/C=N/N2CCN(Cc3ccccc3)CC2)cc1` the z-score was -0.196. `CC1(C)CC(=O)C2=C(C1)NC(=O)CC2c1ccc(F)cc1` (configuration not stated) was tested, and the z-score was -0.481. In the case of `CCOC(=O)C1=C(CSc2nc(-c3ccccc3)ccc2C#N)OC(N)=C(C#N)C1c1ccc(OC)cc1` (configuration not stated), the z-score was 0.0604. For `CCOC(=O)CSc1c(-c2ccccc2)c2cc(Cl)ccc2[nH]c1=O`, the z-score was -0.516. With `CCS(=O)(=O)c1nc2ccccc2n1CC(=O)N1CCOCC1` the z-score was 0.0592. With `O=C(NC(=S)Nc1cccc(Cl)c1N1CCCCC1)c1cccs1` the z-score was 2.55. In the case of `c1cc2c3c(cccc3c1)NC1(CCCCC1)N2`, the z-score was -0.436. `CC(C)(C)NC(=O)C(=O)NNC(=O)c1ccccc1` showed a z-score of 1.57. `O=C(Nc1ccc2c(c1)OCO2)N1CCN(C/C=C/c2ccccc2)CC1` showed a z-score of -0.663. In the case of `COc1ccc(CNC(=O)c2c(C)nc3ccccn23)cc1`, the z-score was -0.0334. Compound `CCOC(=O)CCSc1nc(C)c2cc(OC)ccc2n1` has a z-score of -0.0662. With `FC(F)(F)c1cnc(NNC(=S)Nc2ccccc2Cl)c(Cl)c1` the z-score was 5.28 (active). Compound `COc1ccc(CN2C(=O)c3ccccc3C(/C=N\OCc3ccc(C)cc3)C2=O)cc1` (configuration not stated) has a z-score of 2.42. For `CS(=O)(=O)c1ccc(Sc2nc3ccccc3[nH]2)c([N+](=O)[O-])c1`, the z-score was -0.102. Compound `O=C(OCc1nc2ccc(Cl)cc2n1CCO)c1ccc(O)cc1` has a z-score of -0.133. In the case of `CN1C2=C(C#N)C(c3ccccc3)(C(F)(F)F)NC(=O)N2c2ccccc21` (configuration not stated), the z-score was -0.282. With `CCn1c(SCC(N)=O)nc2sc3c(c2c1=O)CCCC3` the z-score was 8.59 (active). In the case of `Cc1c(C(=O)NCc2cccnc2)oc2ccc(S(=O)(=O)N3CCC4(CC3)OCCO4)cc12`, the z-score was 5.95 (active). `Cc1ccc(C2N(c3ccc(F)cc3)C(=O)C3CCCN32)cc1` (configuration not stated) gave a z-score of 0.214. `S=C(NCCc1ccccc1)N/N=C/c1ccccc1Cl` showed a z-score of 0.283. Compound `CCCC(=O)Nc1ccc(Cl)c(NC(=O)C(C)(C)C)c1` has a z-score of -0.219. With `CC/C(=N\NC(=S)Nc1ccc(OC)cc1)c1ccc(OC(F)F)cc1` the z-score was 7.5 (active). `Cc1ccc(C(=O)N/C(=C\c2ccc(-c3ccc(Br)cc3)o2)C(=O)NC2CCS(=O)(=O)C2)cc1` (configuration not stated) was tested, and the z-score was -0.13. In the case of `O=C(Cc1nc(=O)c2ccccc2s1)Nc1ccccc1`, the z-score was -0.368. `O=C(Nc1ccccn1)C12CC3CC(C1)CC(C(=O)Nc1ccccn1)(C3)C2` showed a z-score of 0.332.
